High-throughput results: PubChem, National Center for Advancing Translational Sciences (NCATS)
This is a sample that favours compounds with a hit; in the whole collection about 2.7% have one here.
ALOX12 inh: ALOX12 (human) lipoxygenase inhibition. P18054. purified 12hLO, xylenol orange hydroperoxide absorbance. Potency, µM (series often up to 108 µM), for inactives: at the top dose activity change, negative = inhibition, actives largely listed as inhibitors. hit rate 1.1% among 580,000; also: potency is read from the fitted curve at half-maximal effect; % is scaled to controls: 0 for no effect and ±100 for the full control effect
Target sequence (P18054 whole entry, looked up): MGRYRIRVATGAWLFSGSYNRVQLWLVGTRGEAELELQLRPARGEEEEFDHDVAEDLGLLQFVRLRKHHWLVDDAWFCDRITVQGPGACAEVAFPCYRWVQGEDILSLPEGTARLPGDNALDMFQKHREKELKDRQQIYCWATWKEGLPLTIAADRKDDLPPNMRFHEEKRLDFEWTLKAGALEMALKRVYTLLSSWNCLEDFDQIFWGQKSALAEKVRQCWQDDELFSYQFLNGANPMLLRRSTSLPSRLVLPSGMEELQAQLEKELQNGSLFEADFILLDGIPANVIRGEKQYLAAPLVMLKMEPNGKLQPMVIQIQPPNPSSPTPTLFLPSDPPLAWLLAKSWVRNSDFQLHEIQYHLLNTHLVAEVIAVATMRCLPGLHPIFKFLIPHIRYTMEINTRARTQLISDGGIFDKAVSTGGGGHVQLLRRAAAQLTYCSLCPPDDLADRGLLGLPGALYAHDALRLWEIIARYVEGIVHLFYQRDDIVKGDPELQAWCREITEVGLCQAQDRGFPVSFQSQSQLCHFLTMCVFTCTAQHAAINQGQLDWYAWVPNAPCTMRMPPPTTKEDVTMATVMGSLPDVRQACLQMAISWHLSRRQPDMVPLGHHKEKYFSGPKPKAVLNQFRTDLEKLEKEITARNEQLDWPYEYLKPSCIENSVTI
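Hydroperoxide product was detected by ferrous iron/xylenol orange as the 573 to 405 nm absorbance ratio. Arachidonic acid at 40 uM (final) was turned over for 30 min at room temperature by 150 nM human 12hLO, pH 7.0 Hepes buffer, after 15 min compound preincubation.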
Nrf2 activator: activates Nrf2 signaling. AREc32 ARE-luciferase reporter (MCF7-derived line), luminescence, 24 h. Potency, µM (series often up to 46.1 µM), for inactives: at the highest dose activation, most hits filed as activators. hit rate 0.31% among 410,000. AID 624171; also: potency is read from the fitted curve at half-maximal effect; % of control where 0% means no effect; nearly all actives have a fitted effect of over 65% in size
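Steps: seed AREc32_Fluc cells (1000/well, 5% FBS OPTI-MEM); incubate overnight at 37 deg C; add 23 nL compound; incubate 24 hr; add Steady-Glo; hold 30 min RT; read luminescence.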
LDHA inh: blocks human lactate dehydrogenase A; P00338; purified LDHA, NADH/diaphorase-resazurin fluorescence; active compounds read low; activity change, % (values are at about 110 or 230 µM); hit rate 0.15% among 480,000; AID 1347041; in the data active = activity change below about -30%; inconclusive = mostly about -25% to -30%;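 also: plate controls were DMSO wells for no effect and wells without enzyme for full effect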
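Human LDH5 at 2 nM final in Tris HCl pH 7.4 with 0.06 mM NADH and 0.2 mM pyruvate, reacted 5 minutes at room temperature. Remaining NADH coupled via diaphorase/resazurin; resorufin fluorescence read at 0 and 20 minutes, normalized to enzyme-free and DMSO wells.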
ERG-DNA inh: ERG Ets/DNA interaction inhibition | fluorescence polarization, His-ERG Ets domain / labelled DNA | hit rate 0.028% among 370,000 | P11308 | Potency, µM (highest dose often 76.9 µM), without a hit: at the top dose FP activity, negative = inhibition, most hits filed as inhibitors; active = well fitted inhibition curve with a large enough effect in the polarisation, with a control signal flat; inconclusive = small, poorly fitted or top-dose-only effect, or effect the other way, or a change in a side signal; inactive = no such curve, though single readings can be large or run the other way; the % refers to the polarisation;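 also: polarization taken with two DNA probes labelled with fluorescein and Texas red; potency is read from the fitted curve at half-maximal effect; % of control where 0% means no effect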
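His-tagged ERG Ets domain (1 uM in the protein solution; 300mM KCl, 50mM Tris-HCl, 1mM EDTA, 1mM DTT, pH 7.5) received compound, then a probe mix of 5 nM fluorescein-DNA and 100nM Texas-615-DNA. Fluorescence polarization was read for both dyes.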
A549 tox: kills or reduces viability of A549 cells in Nrf2 counter-screen; Potency, µM (highest dose often 46 µM), without a hit: top-dose activity change, negative = cytotoxicity, actives largely listed as inhibitors; AID 504648; A549 ARE-Fluc cells, CellTiter-Fluor viability, 18-24 h; hit rate 0.16% among 390,000; also: potency is read from the fitted curve at half-maximal effect; % is scaled to controls: 0 for no effect and ±100 for the full control effect
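A549 ARE-Fluc cells in 5% FBS OPTI-MEM, 5000 cells/well, rested 2 h then exposed to compounds in concentration-response for 18-24 h at 37 °C. Viability by CellTiter-Fluor fluorescence (Ex 405/Em 525) after 30 min; luciferase luminescence (BugLite, 15 min, RT) read afterwards.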
Nrf2 inh: blocks Nrf2 signaling | A549 ARE-Fluc reporter, luciferase luminescence, 18-24 h | Potency, µM (series often up to 46 µM), inactives show top-dose activity change, negative = inhibition, most hits filed as inhibitors | hit rate 2.1% among 360,000 | AID 504444; also: potency is read from the fitted curve at half-maximal effect; % is scaled to controls: 0 for no effect and ±100 for the full control effect; nearly all actives have a fitted effect of over 60% in size
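A549 ARE_Fluc cells, 5000/well, 5% FBS OPTI-MEM; compounds in dose-response, 18-24 h at 37 °C/5% CO2; CellTiter-Fluor viability read (Ex 405/Em 525), then BugLite luciferase luminescence = Nrf2 activity.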
* marks the source's active call; other numbers are inactive results; ? = inconclusive; · = not tested or not shown. Unless noted, calls follow the shape of the dose curve; as a rule, active = well fitted curve in the direction sought with a large enough effect; inconclusive = small, poorly fitted or top-dose-only effect, or another doubt; inactive = no such curve, though single readings can be large; an effect the other way counts as inactive or inconclusive.

SMILES	ALOX12 inh	Nrf2 activator	LDHA inh	ERG-DNA inh	A549 tox	Nrf2 inh
CC1(C)OC2CC3C4CCC5=CC(=O)C=CC5(C)C4(F)C(O)CC3(C)C2(C(=O)CO)O1 (stereo not drawn)	11%	·	·	·	·	·
CC(C)(C)CNc1nc(C#N)nc(Nc2ccccc2)n1	·	·	·	·	?	18µM*
O=[N+]([O-])c1cc(Cl)c2cccnc2c1O	?	11%	15	7%	?	?
COc1ccccc1C1/C(=C(/O)c2ccccc2)C(=O)C(=O)N1CC(C)O (stereo not drawn)	3.5µM*	0%	-1	1%	14%	?
CCOCCCNC(=O)C(c1ccc(OC)cc1)N(Cc1cccs1)C(=O)CNC(=O)c1ccccc1 (stereo not drawn)	?	·	11	·	·	·
CCOC(=O)Nc1ccc2c(c1)N(C(=O)CN1CCN(C)CC1)c1ccccc1CC2	5µM*	0%	0	-21%	-2%	?
CC(C)CNC(=O)COC(=O)c1cc(-c2ccco2)nc2ccccc12	?	·	6	·	·	·
O=C(Nc1cccc2ccccc12)O[C@@H]1CO[C@H]2[C@@H]1OC[C@@H]2NC(=S)Nc1cccc2ccccc12	50µM*	·	·	·	·	·
COc1ccccc1NC(=O)CSc1nnc2c3ccccc3n(C(C)C)c2n1	7%	0%	-2	2%	?	18µM*
O=C(NCc1ccncc1)c1cccc(S(=O)(=O)Nc2ccc(SC(F)F)cc2)c1	-7%	0%	-3	5%	-21%	15µM*
O=C(O)Cn1cc(C(=S)N2CCCCC2)c2ccccc21	40µM*	0%	-2	-4%	-5%	9%
O=C(CSc1ncccn1)N1CCN(C(c2ccccc2)c2ccccc2)CC1	-24%	-1%	-56*	-5%	3%	-27%
CCn1c2c(c(=O)n1-c1ccccc1)CCN(CCCc1ccccc1)C2	28µM*	·	·	·	·	·
Cc1ccc(C(=O)Nc2ccc(NC(=O)c3cccs3)cc2)cc1C	?	0%	-5	0%	-14%	?
O=[N+]([O-])c1ccc(O)c2cccnc12	-1%	3%	-12	2%	-10%	-25%
CCOc1ccc(C(=O)CC(Sc2ccc(C)cc2)C(=O)O)cc1 (stereo not drawn)	?	18µM*	1	5%	0%	-3%
O=S1OCCSc2sc(=S)sc2SCCO1	28µM*	·	-1	·	·	·
COc1ccc(-c2csc(N3CCN(C(=O)c4ccccc4)CC3)n2)cc1	4%	0%	-7	-4%	-25%	13µM*
Cc1ccc(NCC(=O)N/N=C\c2ccc([N+](=O)[O-])o2)cc1	-19%	8%	1	·	?	21µM*
N#Cc1nc(/C=C/c2cccs2)oc1NC1CC1	25µM*	·	-6	·	·	·
Cc1cc(Br)c(OCc2ccc(C(=O)N/N=C/c3ccc[nH]3)cc2)c(Br)c1	20%	0%	-7	1%	1.3µM*	0.52µM*
CC1CN(C2CCN(S(=O)(=O)c3ccccc3)CC2)CC(C)O1 (stereo not drawn)	?	-1%	-32*	-1%	2%	0%
CC(=O)Nc1ccc(CNC2CCC(C(F)(F)F)CC2)cc1 (stereo not drawn)	?	·	5	·	·	·
CN(CCOc1ccc(Cl)cc1)C(=O)c1ccccc1SCC(=O)N1CCCC1	0%	0%	-4	7%	-15%	13µM*
COc1ccc2[nH]c3c(c2c1)CCN1C(=O)C(CC(=O)NCCc2ccccn2)C[C@H](C(=O)N2CCCCC2)[C@@]31CCc1ccccc1 (stereo partly drawn)	?	0%	1	-8%	-27%	21µM*
COC(=O)c1cc(=O)n(Cc2ccco2)c(=Nc2ccccc2)s1	-6%	·	·	·	·	·
COC(=O)c1cccc(N2C(=O)C(=O)/C(=C(/O)c3ccccc3)C2c2ccc(NC(C)=O)cc2)c1 (stereo not drawn)	-25%	·	14	·	·	·
CCN1CCN(CC2CCCN2)CC1 (stereo not drawn)	?	·	-9	·	·	·
